Assay outcomes from PubChem.
Pf apPOL block – Pf-apPOL DNA polymerase inhibition; Recombinant Pf-apPOL, molecular beacon fluorescence, 1.5 h; 210,000 compounds, 0.25% hits; inhibition, % at 10 µM
mHTT-CaM PPI inh – inhibitors of human mutant huntingtin-calmodulin interaction. P42858. AlphaScreen His-mHTT/GST-CaM binding, luminescence. inhibition, % at 15 µM. 190,000 compounds, 3.6% hits;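 also: 0% = both proteins with DMSO and 100% = one protein alone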
An asterisk follows results filed as active; x = no result given; ! = not active in a repeat. Hits are enriched below; roughly 3.6% of the tested compounds scored in any of these assays. Rule as the data show it: active = inhibition above about 50%; inactive = the rest.

SMILES	Pf apPOL block	mHTT-CaM PPI inh
COc1cc(/C=C(\C#N)c2nc3ccccc3[nH]2)cc(OC)c1O	-1.3	43.0
CC1CCc2sc(NC(=O)Nc3ccccc3)c(C(N)=O)c2C1 (centres undefined)	-0.2	5.8
COc1ccc(/C=C2/C(=O)N(c3ccccc3)N=C2C)cc1Br	1.9	20.0
Cc1ccc2c(c1)c(=O)c(C(=O)O)cn2C	-3.4	-5.2
CCN(Cc1cc(-c2ccc(C)cc2C)on1)C(=O)c1ccc(C)cc1	1.2	-21.8
CCc1c(C)c(C#N)c2nc3ccccc3n2c1NCCCN(C)C	60.0*	-4.0
Cc1cc(NC(=O)C2CCCN(c3nnc4cccc(C)n34)C2)ccc1F (centres undefined)	-2.0	35.5
O=C(Nc1ccc(S(=O)(=O)Nc2nccs2)cc1)c1ccc(Br)o1	-27.2	4.6
COc1ccc(OC)c(CN2CCc3nc(N4CCN(c5ncccn5)CC4)ncc3C2)c1	-0.2	98.9*
COc1cccc(C(=O)Nc2c3c(nn2-c2ccccc2C)CSC3)c1	-2.9	41.0
O=C(Nc1cccc(-c2ccc(N3CCOCC3)nn2)c1)c1ccc2nsnc2c1	2.0	-5.7
Cc1c(Cl)cccc1NC(=O)C(CC(=O)O)Cc1ccc(Br)cc1 (centres undefined)	-8.7	3.1
CCOc1cccc2c1NC(c1ccc(C(=O)O)cc1)C1CC=CC21 (centres undefined)	-5.9	63.0*
CCCCN(CC)S(=O)(=O)c1ccc(C(=O)Nc2nnc(C3CC3)o2)cc1	-18.0	16.0
Cc1[nH]c2ccccc2c1C(C[N+](=O)[O-])c1ccc2c(c1)OCO2 (centres undefined)	4.1	75.0*
Cc1ccc(C(=O)N2CCCn3nc(-c4ccc(Cl)cc4)cc3C2)s1	3.4	71.2*
COc1cccc(C(=O)N2CCC(CCOc3ccccc3)CC2)c1	-3.3	0.5
Cc1ccc(S(=O)(=O)N=C2C=C(Br)C(=O)C(Br)=C2)cc1	0.2	45.0
Cc1ccc(C(=O)N2CCc3cn(C)c4cccc(c34)C2)cc1C	-2.7	79.0*
Cn1nc(-c2nc(Cc3ccccc3)no2)c2c1CCN(C(=O)Nc1ccc(F)cc1)C2	-2.1	32.5
O=C(O)c1cccc2c1NC(c1ccc(F)cc1)C1CC=CC21 (centres undefined)	0.6	96.0*!
O=C(CSC1=NCCS1)NCCSCc1ccco1	-3.4	x
Cc1ccc(C(=O)N2CCC(CCNS(=O)(=O)c3ccc(C)cc3)CC2)cc1	-4.2	36.9
Cc1ccnc(SCc2cc(=O)c(OC(=O)C(C)(C)Oc3ccc(Cl)cc3)co2)n1	1.7	99.0*
Cc1cccc(NC(=O)N2CC3CCCN3c3ccccc32)c1 (centres undefined)	0.0	74.1*
SMILES	Pf apPOL block	mHTT-CaM PPI inh
O=C(O)c1cccc(Nc2nc(-c3ccccn3)cs2)c1	-4.1	96.0*
O=C(Nc1ccc(F)cc1)C1CCN(C2CCN(C(=O)C3CCC3)CC2)CC1	-4.0	-0.9
O=C(CC(c1ccccc1)c1ccccc1)Oc1coc(CSc2ncccn2)cc1=O	-1.0	98.9*
COc1ccccc1CNC(=O)C1c2ccccc2CC(=O)N1Cc1ccccc1 (centres undefined)	1.1	99.8*
CN1C(=O)/C(=C\c2nc3ccccc3c(=O)[nH]2)c2ccccc21	-0.8	-2.0
O=C(Nc1ccc2c(c1)OCO2)c1cnn2c1NC(c1cccs1)CC2C(F)(F)F (centres undefined)	75.9*	7.0
Cc1cc(C)n(-c2ccc(Nc3ccc(NC(=O)c4ccco4)cc3)nn2)n1	-8.3	66.8*
CC1=NN(c2nc(-c3ccccc3)cs2)C(=O)/C1=C/c1ccc(C)s1	-8.9	3.0
CC1=C(C(=O)N2CCCCC2)C(c2ccc(O)cc2)C2=C(CCCC2=O)N1 (centres undefined)	-2.2	5.0
FC(F)C(F)(F)C1=CC(c2ccccc2)=NCCN1	-3.1	-2.0
O=C(NCCn1ccc2ccccc21)c1c(F)cccc1F	-0.4	-2.0
C[C@@]12CCC=C[C@H]1[C@H](c1ccc(F)c(Br)c1)N(Cc1ccccc1)C2=O	3.2	100.4*
CC1=NN(c2ccccc2)C(=O)/C1=C/c1ccc2c(c1)OCO2	3.7	8.0
COc1ccc(CN(CCC(c2ccccc2OC)C2CCOC(C)(C)C2)C(C)=O)cc1 (centres undefined)	-3.0	22.0
Cc1ccc(NC(=O)CN2CCc3ccccc3C2C(=O)N2CCC(C)CC2)cc1C (centres undefined)	-3.5	10.5
COc1ccc(CN2CCCC2c2cc(C(C)C)no2)cc1O (centres undefined)	2.4	16.3
Cc1ccc(-c2ccc(CN3C(C)C(=O)N(Cc4cn(CC5CCCCC5)nn4)CCS3(=O)=O)cc2)cc1 (centres undefined)	-7.3	29.7
CCOC(=O)c1ccc(NC(=O)c2nc(C)n(C3CCN(C(C)=O)CC3)c2C)cc1	-4.8	30.1
Cc1cccc(CC(=O)N2CCc3c(c(C(=O)NCc4ccc(Cl)cc4)nn3C)C2)c1	-12.4	58.9*
COc1cc(/C=C2\C(=O)NC(=O)N(c3ccc(C)cc3)C2=O)cc(Cl)c1O	1.4	4.0
CCSC1=N/C(=C/c2ccc(N(CC)CC)cc2OC)C(=O)S1	-46.9	84.0*
O=C(NCc1ccc(Br)cc1)c1cn2c(n1)CCCC2	-5.3	5.9
COc1cccc(C(=O)N2CCc3c(c(C(=O)NCc4ccccc4)nn3C)C2)c1	-4.9	69.0*
Cc1noc(C)c1S(=O)(=O)N1CCC(C(C)C(=O)NCCN2CCN(C)CC2)CC1 (centres undefined)	2.9	0.8
CC1CN(C(=O)C(C)Oc2ccccc2)CC(C)O1 (centres undefined)	1.9	-1.7
SMILES	Pf apPOL block	mHTT-CaM PPI inh
Nc1ccccc1S(=O)(=O)Nc1cccc2cccnc12	-18.7	100.0*
CCN1c2ccccc2C(=O)NC12CCN(C(=O)NCc1ccccc1)CC2	-4.5	2.1
CN1c2cc(F)ccc2C(=O)NC12CCN(C(=O)NCc1ccc(F)cc1)CC2	-6.8	-9.8
Cn1nc(C(=O)NCc2ccc(Cl)cc2)c2c1CCN(C(=O)c1ccccc1F)C2	14.2	43.4
Cc1ccc2c(S(=O)(=O)O)ccc(O)c2n1	0.2	24.1
Cc1ccc(NC(=O)C2CCCN(c3nnc4cccc(C)n34)C2)cc1F (centres undefined)	-3.2	52.7*
CCOC(=O)C1=C(C)NC(=O)NC1c1coc2ccccc2c1=O (centres undefined)	2.6	x
COc1ccc(C2=NN(c3nc4ccccc4s3)C(=O)/C2=C\N(C)C)cc1	-1.3	73.0*
CC(NC(=O)c1cn2ccccc2n1)c1cccnc1 (centres undefined)	0.5	-2.7
CCc1ccc(NC(=O)CSc2nc3c(c(=O)n2-c2ccccc2)SCC3)cc1	2.1	15.0
Cc1ccc(C(c2ccc(C)o2)c2cc(Br)cc([N+](=O)[O-])c2O)o1	3.9	42.0
CN(C)c1ccc(CNC(=O)CCC(=O)N2CCCn3nc(-c4cccn4C)cc32)cc1	-0.7	73.8*
COc1ccccc1CCC(=O)Nc1cc(-c2cccnc2)no1	1.7	-7.6
CC(=O)NC1=C(N2CCN(c3ccccc3)CC2)C(=O)c2ccccc2C1=O	-7.3	44.8
Cn1nc(C(=O)NCc2ccccc2)c2c1CCN(C(=O)c1c(F)cccc1F)C2	3.9	1.7
CC1=NN(c2ccccc2)C(=O)/C1=C/C=C/c1ccccc1	-1.6	71.0*
N=C1NC(=O)/C(=C\c2ccc(OCc3ccc(F)cc3)cc2)S1	-1.0	6.0
O=c1/c(=C/c2ccc(Br)c([N+](=O)[O-])c2)sc2nc3ccccc3n12	2.2	-6.0
CCc1ccc2c(c1)C1(NN=C(c3ccccc3O)S1)C(=O)N2 (centres undefined)	-2.1	100.0*
